# Screen size: about 3,200 compounds; about 300 (9.4%) showed activity. The sample as a whole holds a higher share of actives than the screen did. Unmarked numbers belong to inactive results.
# Tested on: A673/TR/shEF
# Assay: cell viability (LOESS-normalised, relative to median of negative controls) (log2 ratio); higher = more viable cells (less compound effect), active = hit call of the paper (over 3 MAD below the median)
# Conditions: treatment time: 72 h
# Outline: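 A673/TR/shEF Ewing sarcoma cells were plated at 1,500 per well in 384-well plates and cultured with or without doxycycline, added 24 h before compounds, to induce EWS-FLI1 shRNA knockdown. Library compounds at two or more concentrations, alongside DMSO controls, were applied for three days. Cell viability was measured by CellTiter-Glo luminescence on an Envision reader. Readings were LOESS-corrected per plate, divided by the median of negative controls and log2-transformed, and hits were wells lying at least three median absolute deviations from the median of all screened wells.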
# [1] = 0.25 µM, library screen: screen1, EWS-FLI1 expression: high (no doxycycline)
# [2] = 0.25 µM, library screen: screen1, EWS-FLI1 expression: low (doxycycline-induced shRNA knockdown)
# [3] = 2.5 µM, library screen: screen1, EWS-FLI1 expression: high (no doxycycline)
# [4] = 2.5 µM, library screen: screen1, EWS-FLI1 expression: low (doxycycline-induced shRNA knockdown)
# [5] = 0.103 µM, library screen: screen3, EWS-FLI1 expression: high (no doxycycline)
# [6] = 0.103 µM, library screen: screen3, EWS-FLI1 expression: low (doxycycline-induced shRNA knockdown)
# [7] = 0.308 µM, library screen: screen3, EWS-FLI1 expression: high (no doxycycline)
# [8] = 0.308 µM, library screen: screen3, EWS-FLI1 expression: low (doxycycline-induced shRNA knockdown)
# [9] = 0.926 µM, library screen: screen3, EWS-FLI1 expression: high (no doxycycline)
# [10] = 0.926 µM, library screen: screen3, EWS-FLI1 expression: low (doxycycline-induced shRNA knockdown)
# [11] = 2.8 µM, library screen: screen3, EWS-FLI1 expression: high (no doxycycline)
# [12] = 2.8 µM, library screen: screen3, EWS-FLI1 expression: low (doxycycline-induced shRNA knockdown)
# [13] = 8.3 µM, library screen: screen3, EWS-FLI1 expression: high (no doxycycline)
# [14] = 8.3 µM, library screen: screen3, EWS-FLI1 expression: low (doxycycline-induced shRNA knockdown)
# [15] = 25 µM, library screen: screen3, EWS-FLI1 expression: high (no doxycycline)
# [16] = 25 µM, library screen: screen3, EWS-FLI1 expression: low (doxycycline-induced shRNA knockdown)
# [17] = 0.25 µM, library screen: screen2, EWS-FLI1 expression: high (no doxycycline)
# [18] = 0.25 µM, library screen: screen2, EWS-FLI1 expression: low (doxycycline-induced shRNA knockdown)
# [19] = 2.5 µM, library screen: screen2, EWS-FLI1 expression: high (no doxycycline)
# [20] = 2.5 µM, library screen: screen2, EWS-FLI1 expression: low (doxycycline-induced shRNA knockdown)
smiles,measurement,setting,value
COc1cc(C(=O)NC2CCCCC2)c([N+](=O)[O-])cc1OC,cell viability (log2),[1],0.122
same,cell viability (log2),[2],0.0996
same,cell viability (log2),[3],0.157
same,cell viability (log2),[4],0.0416
CC(=O)O[C@]1(C(=O)CO)[C@H](C)C[C@H]2[C@@H]3CCC4=CC(=O)C=C[C@]4(C)[C@@]3(F)[C@@H](O)C[C@@]21C,cell viability (log2),[1],0.0305
same,cell viability (log2),[2],-0.118
same,cell viability (log2),[3],0.0736
same,cell viability (log2),[4],-0.0945
COc1ccc(/C=C(/NC(=O)c2ccccc2)C(=O)N2CCCCCC2)cc1OC,cell viability (log2),[1],0.12
same,cell viability (log2),[2],0.0586
same,cell viability (log2),[3],0.088
same,cell viability (log2),[4],0.085
CC(C(=O)O)[C@H]1CCC2C3CC=C4C[C@@H](O)CC[C@]4(C)C3CC[C@@]21C (some centres not stated),cell viability (log2),[1],0.0415
same,cell viability (log2),[2],0.0559
same,cell viability (log2),[3],0.0699
same,cell viability (log2),[4],-0.0298
CC1(C)CC(=O)C2=C(C1)Nc1ccccc1N(C(=O)Cc1ccc(Cl)cc1)C2c1cccnc1 (configuration not stated),cell viability (log2),[1],0.0404
same,cell viability (log2),[2],0.0353
same,cell viability (log2),[3],0.127
same,cell viability (log2),[4],0.0963
CC1=C(C(=O)Nc2ccccc2Cl)C(c2ccc(F)cc2)NC(=O)N1 (configuration not stated),cell viability (log2),[1],0.153
same,cell viability (log2),[2],0.0871
same,cell viability (log2),[3],0.0947
same,cell viability (log2),[4],-0.018
CC1(C)CC2C1CCC1(CBr)CCC3C(CC(=O)O)C(=O)OC32C1 (configuration not stated),cell viability (log2),[1],0.146
same,cell viability (log2),[2],0.038
same,cell viability (log2),[3],0.195
same,cell viability (log2),[4],0.152
CCN(CC)CCNC(=O)c1c(C)[nH]c(/C=C2\C(=O)Nc3ccc(F)cc32)c1C,cell viability (log2),[5],0.0562
same,cell viability (log2),[6],0.0683
same,cell viability (log2),[7],0.0856
same,cell viability (log2),[8],0.0784
same,cell viability (log2),[9],-0.0103
same,cell viability (log2),[10],0.0749
same,cell viability (log2),[11],-0.00223
same,cell viability (log2),[12],0.0762
same,cell viability (log2),[13],-0.0922
same,cell viability (log2),[14],0.071
same,cell viability (log2),[15],-0.697 (active)
same,cell viability (log2),[16],-0.541 (active)
CCN(CC)CCNC(=O)c1ccc(N)cc1,cell viability (log2),[1],0.0893
same,cell viability (log2),[2],0.128
same,cell viability (log2),[17],0.138
same,cell viability (log2),[18],0.0499
same,cell viability (log2),[3],0.121
same,cell viability (log2),[4],0.267
same,cell viability (log2),[19],0.308
same,cell viability (log2),[20],0.0657
CCN(CC)CCNC(=O)c1cc(S(C)(=O)=O)ccc1OC,cell viability (log2),[1],0.0293
same,cell viability (log2),[2],0.172
same,cell viability (log2),[17],0.198
same,cell viability (log2),[18],0.0568
same,cell viability (log2),[3],0.105
same,cell viability (log2),[4],0.182
same,cell viability (log2),[19],0.192
same,cell viability (log2),[20],0.0888
C[N+]1(C)C2CC(OC(=O)C(O)(c3cccs3)c3cccs3)CC1C1OC12 (configuration not stated),cell viability (log2),[5],0.0262
same,cell viability (log2),[6],0.0758
same,cell viability (log2),[7],0.0294
same,cell viability (log2),[8],0.0213
same,cell viability (log2),[9],-0.023
same,cell viability (log2),[10],0.0295
same,cell viability (log2),[11],0.0205
same,cell viability (log2),[12],0.0567
same,cell viability (log2),[13],0.0784
same,cell viability (log2),[14],0.0507
same,cell viability (log2),[15],0.1
same,cell viability (log2),[16],0.116
COC(=O)C(C(C)=O)C(C)=O,cell viability (log2),[1],0.0323
same,cell viability (log2),[2],0.0334
same,cell viability (log2),[3],0.0258
same,cell viability (log2),[4],0.125
CC(/C=C/C=C(\C)c1cc(C(C)(C)C)cc(C(C)(C)C)c1)=C\C(=O)O,cell viability (log2),[17],0.134
same,cell viability (log2),[18],0.0751
same,cell viability (log2),[19],0.0952
same,cell viability (log2),[20],0.134
C=CCNC(=O)c1ccc(CN(c2cccc(Cl)c2)S(C)(=O)=O)cc1,cell viability (log2),[1],0.0663
same,cell viability (log2),[2],0.0926
same,cell viability (log2),[3],0.107
same,cell viability (log2),[4],0.133
O=C(O)c1c2ccccc2cc2ccccc12,cell viability (log2),[1],0.0833
same,cell viability (log2),[2],0.174
same,cell viability (log2),[3],0.112
same,cell viability (log2),[4],0.125
NCCC(=O)c1ccccc1N,cell viability (log2),[1],0.0986
same,cell viability (log2),[2],0.0335
same,cell viability (log2),[3],0.167
same,cell viability (log2),[4],0.184
C[N+](C)(C)CCC(=O)c1cccc2ccccc12,cell viability (log2),[17],-0.0772 (active)
same,cell viability (log2),[18],0.0591
same,cell viability (log2),[19],-0.524 (active)
same,cell viability (log2),[20],-0.0126
COC(=O)C[C@H]1C(C)(C)C(OC(C)=O)[C@]2(O)C=C3C(CC[C@]4(C)C3CC(=O)O[C@H]4c3ccoc3)C1(C)C2=O (some centres not stated),cell viability (log2),[1],0.102
same,cell viability (log2),[2],0.114
same,cell viability (log2),[3],0.0649
same,cell viability (log2),[4],0.0874
COc1nc(N)nc2c1ncn2[C@@H]1O[C@H](CO)[C@@H](O)[C@@H]1O,cell viability (log2),[5],-0.0331
same,cell viability (log2),[6],0.0967
same,cell viability (log2),[7],0.111
same,cell viability (log2),[8],0.1
same,cell viability (log2),[9],0.0614
same,cell viability (log2),[10],0.133
same,cell viability (log2),[11],0.0686
same,cell viability (log2),[12],0.0525
same,cell viability (log2),[13],0.0218
same,cell viability (log2),[14],0.0206
same,cell viability (log2),[15],0.0232
same,cell viability (log2),[16],0.121
C[C@H](Cc1ccccc1)Nc1ncnc2c1ncn2[C@@H]1O[C@H](CO)[C@H](O)C1O (some centres not stated),cell viability (log2),[17],0.0269
same,cell viability (log2),[18],0.14
same,cell viability (log2),[19],0.0399
same,cell viability (log2),[20],0.136
COc1ccc(C[C@@H](N)C(=O)N[C@H]2[C@@H](O)[C@H](n3cnc4c(N(C)C)ncnc43)O[C@@H]2CO)cc1,cell viability (log2),[1],0.0185
same,cell viability (log2),[2],-0.00341
same,cell viability (log2),[3],-1.82 (active)
same,cell viability (log2),[4],-2 (active)
CN1/C(=C(\O)Nc2ccccn2)C(=O)c2ccccc2S1(=O)=O,cell viability (log2),[5],0.0972
same,cell viability (log2),[6],0.122
same,cell viability (log2),[1],-0.035
same,cell viability (log2),[2],0.0628
same,cell viability (log2),[17],0.14
same,cell viability (log2),[18],0.0798
same,cell viability (log2),[7],0.121
same,cell viability (log2),[8],0.145
same,cell viability (log2),[9],0.194
same,cell viability (log2),[10],0.0843
same,cell viability (log2),[3],0.139
same,cell viability (log2),[4],0.148
same,cell viability (log2),[19],0.135
same,cell viability (log2),[20],0.0591
same,cell viability (log2),[11],0.173
same,cell viability (log2),[12],0.0997
same,cell viability (log2),[13],0.146
same,cell viability (log2),[14],0.0703
same,cell viability (log2),[15],0.152
same,cell viability (log2),[16],0.0778
Nc1nc(Nc2ccccc2)nc2c1ncn2C1O[C@H](CO)[C@@H](O)[C@H]1O (some centres not stated),cell viability (log2),[17],0.161
same,cell viability (log2),[18],0.05
same,cell viability (log2),[19],0.213
same,cell viability (log2),[20],-0.0193
Nc1cccc(-c2cc3c(Oc4cccc(O)c4)ncnc3[nH]2)c1,cell viability (log2),[5],0.136
same,cell viability (log2),[6],0.0102
same,cell viability (log2),[7],0.0422
same,cell viability (log2),[8],0.0346
same,cell viability (log2),[9],0.0247
same,cell viability (log2),[10],0.00411
same,cell viability (log2),[11],-0.00369
same,cell viability (log2),[12],0.0285
same,cell viability (log2),[13],-0.0241
same,cell viability (log2),[14],0.0796
same,cell viability (log2),[15],-0.494 (active)
same,cell viability (log2),[16],-0.321 (active)

# Source: the supplement of paper PMC6089552
